The values that follow come from PubChem BioAssay.

A short description of test [1]: E. coli DRC41 culture turbidity changes, primary screen, E. coli filamentation inducer project, strain DRC41, OD650, 48 h (AID 1152).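 Further: E. coli MC1000 strain DRC41 lacking acrAB efflux pump and sulA.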 To be noted: E. coli DRC41 (acrAB sulA), higher = more signal, called active from +8 up or from −8 down.
Test [2] in a line: small-molecule binders of probe aLefty1, primary screen, biochemical, small-molecule microarray, 635/667 nm fluorescence (AID 1153).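 Further: score merges spot fluorescence with signal-to-noise ratio from the scanned slide images.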 To be noted: higher = more signal.
Test [3] can be described thus: PSAC antagonists in infected red cells, primary screen, cell-based, P. falciparum Indochina, OD700, 1 h (AID 1154). To be noted: P. falciparum Indochina infected RBC osmotic lysis, higher = more signal, called active from +8 up or from −8 down.
Test [4] in a line: PSAC antagonists in infected red cells, primary screen, cell-based, P. falciparum Indochina, OD700, 2 h (AID 1155).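 Further: lysis reports solute entry through the parasite surface anion channel PSAC; channel blockers reduce lysis of infected cells.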 Particulars: P. falciparum Indochina infected erythrocytes, osmotic lysis OD700; higher = more signal, called active from +8 up or from −8 down.
A short description of test [5]: osmotic lysis modulators in infected erythrocytes, primary screen, PSAC antagonist project, cell-based, P. falciparum Indochina, OD700, 3 h (AID 1156). Particulars: higher = more signal, called active from +8 up or from −8 down.
Test [6] in a line: PSAC antagonists in infected red cells, primary screen, cell-based, P. falciparum Indochina, OD700, 18 h (AID 1157). To be noted: P. falciparum Indochina infected erythrocytes, osmotic lysis OD700, 18 h; higher = more signal, called active from +8 up or from −8 down.
A short description of test [7]: modulators of S6 phosphorylation in cells, primary screen, cell-based, A549, cytoblot, luminescence, serum-stimulated (AID 1158).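 Further: serum-stimulated A549 lung adenocarcinoma cells; signal is phosphorylated S6 detected by cytoblot immunostaining with HRP secondary.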 Particulars: A549 phospho-S6 cytoblot, 5 h, higher = more signal.
In test [8] the target is NADPH oxidase 2 (Homo sapiens) (UniProt P04839). In words: NOX2-dependent H2O2 signal modulators, primary screen, NOX inhibitor project, cell-based, HEK293-NOX2, PMA-stimulated, Amplex Red fluorescence (AID 1159). Further: test concentration not given here. Particulars: 45 min, higher = more signal, called active from +8 up or from −8 down.
Test [9] addresses NADPH oxidase 4 (Homo sapiens) (UniProt Q9NPH5). In words: NOX4-dependent H2O2 signal modulators, primary screen, NOX inhibitor project, cell-based, HEK293-NOX4, tetracycline-induced, Amplex Red fluorescence (AID 1160). Particulars: 45 min, higher = more signal, called active from +8 up or from −8 down.
The target of test [10] is NADPH oxidase 5 (Homo sapiens) (UniProt Q96PH1). In words: NOX5-dependent H2O2 signal modulators, primary screen, NOX inhibitor project, cell-based, HEK293-NOX5, Amplex Red fluorescence (AID 1161). To be noted: HEK293-NOX5, ionomycin, 45 min, higher = more signal.
Test [11] in a line: A549 cell viability effects, profiling panel, calcein-AM fluorescence, 48 h, basal (AID 1162). Further: test concentration not given here. Particulars: higher = more signal.
Test [12] in a line: adipocyte viability effects, profiling panel, cell-based, 3T3-L1 adipocytes, calcein-AM fluorescence, 48 h, basal (AID 1163). Further: test concentration not given here. Particulars: 3T3-L1 adipocytes viability, higher = more signal.
Test [13] can be described thus: HepG2 cell viability effects, profiling panel, calcein-AM fluorescence, 48 h, basal (AID 1164). Further: test concentration not given here. To be noted: higher = more signal.
A short description of test [14]: MM1S cell viability effects, profiling panel, calcein-AM fluorescence, 48 h, basal (AID 1165).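 Further: viability of MM1S multiple myeloma cells under basal unstimulated conditions; test concentration not given here.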 Particulars: higher = more signal.
The nature of test [15]: basal RPMI8226 viability, no added stimulus, profiling panel, cell-based, calcein-AM fluorescence, 48 h, PK04 Diversity Set (AID 1166).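 Further: cells grown under basal conditions without added stimulus; test concentration not given here.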 Particulars: RPMI8226 myeloma viability, higher = more signal.
Test [16] can be described thus: basal HepG2 mitochondrial membrane potential changes, profiling panel, cell-based, JC-1 fluorescence, 24 h, 100 nL compound (AID 1167). Further: test concentration not given here. To be noted: higher = more signal.
The nature of test [17]: basal 3T3-L1 adipocyte mitochondrial potential changes, profiling panel, cell-based, JC-1 fluorescence, 3T3-L1 adipocytes, 24 h, 100 nL compound (AID 1168). Further: test concentration not given here. To be noted: JC-1 mitochondrial fluorescence, higher = more signal, called active from +8 up or from −8 down.
Test [18] can be described thus: basal RPMI8226 mitochondrial membrane potential changes, profiling panel, cell-based, JC-1 fluorescence, 24 h, 100 nL compound (AID 1169). Further: test concentration not given here. To be noted: RPMI8226 myeloma, JC-1 mitochondrial potential fluorescence, higher = more signal.
The nature of test [19]: basal MM1S mitochondrial membrane potential changes, profiling panel, cell-based, JC-1 fluorescence, 24 h, 100 nL compound (AID 1170). Further: test concentration not given here. Particulars: higher = more signal.
Test [20] can be described thus: A549 lung cancer cell viability effects, profiling panel, resazurin fluorescence, 24 h, PK04 Diversity Set (AID 1171). Further: test concentration not given here. Particulars: higher = more signal, called active from +8 up or from −8 down.

The source made the active and inactive calls.

Chain of NADPH oxidase 5 (Homo sapiens) (Q96PH1 whole entry, looked up): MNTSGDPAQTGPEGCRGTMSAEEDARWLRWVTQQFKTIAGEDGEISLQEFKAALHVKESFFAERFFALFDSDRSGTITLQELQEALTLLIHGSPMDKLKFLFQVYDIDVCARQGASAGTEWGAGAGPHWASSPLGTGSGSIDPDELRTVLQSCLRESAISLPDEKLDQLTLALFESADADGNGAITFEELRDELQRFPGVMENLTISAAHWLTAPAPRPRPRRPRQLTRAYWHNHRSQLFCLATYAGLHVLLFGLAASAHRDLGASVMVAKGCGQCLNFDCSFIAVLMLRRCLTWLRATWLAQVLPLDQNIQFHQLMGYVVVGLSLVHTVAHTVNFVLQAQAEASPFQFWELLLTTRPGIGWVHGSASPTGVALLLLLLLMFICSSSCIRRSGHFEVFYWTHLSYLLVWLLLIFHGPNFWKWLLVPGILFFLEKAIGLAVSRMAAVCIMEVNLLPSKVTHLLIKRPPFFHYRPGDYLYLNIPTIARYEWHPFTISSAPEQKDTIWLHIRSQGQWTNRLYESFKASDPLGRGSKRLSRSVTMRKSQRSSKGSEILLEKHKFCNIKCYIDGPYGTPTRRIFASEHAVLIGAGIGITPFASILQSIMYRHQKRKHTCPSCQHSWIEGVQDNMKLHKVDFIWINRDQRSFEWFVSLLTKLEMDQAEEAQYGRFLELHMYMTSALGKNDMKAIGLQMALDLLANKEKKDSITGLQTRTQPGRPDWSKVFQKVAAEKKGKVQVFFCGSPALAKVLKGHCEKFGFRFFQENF
Chain of NADPH oxidase 4 (Homo sapiens) (Q9NPH5 whole entry, looked up): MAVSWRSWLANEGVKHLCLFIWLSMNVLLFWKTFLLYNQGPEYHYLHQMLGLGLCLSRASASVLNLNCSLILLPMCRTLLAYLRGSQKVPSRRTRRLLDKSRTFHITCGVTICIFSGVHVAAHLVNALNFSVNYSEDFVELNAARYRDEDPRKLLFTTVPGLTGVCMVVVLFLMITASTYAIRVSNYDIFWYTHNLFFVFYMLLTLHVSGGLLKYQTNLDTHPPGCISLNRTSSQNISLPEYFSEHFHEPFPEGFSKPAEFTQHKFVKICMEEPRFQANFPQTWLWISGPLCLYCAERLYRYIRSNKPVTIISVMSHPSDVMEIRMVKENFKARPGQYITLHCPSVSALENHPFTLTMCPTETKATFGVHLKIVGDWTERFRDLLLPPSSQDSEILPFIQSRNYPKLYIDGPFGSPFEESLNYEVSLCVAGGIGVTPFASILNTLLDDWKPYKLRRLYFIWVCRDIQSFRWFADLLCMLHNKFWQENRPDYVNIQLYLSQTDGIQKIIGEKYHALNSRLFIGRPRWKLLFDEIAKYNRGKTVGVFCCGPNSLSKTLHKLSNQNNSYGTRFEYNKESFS
Chain of NADPH oxidase 2 (Homo sapiens) (P04839 whole entry, looked up): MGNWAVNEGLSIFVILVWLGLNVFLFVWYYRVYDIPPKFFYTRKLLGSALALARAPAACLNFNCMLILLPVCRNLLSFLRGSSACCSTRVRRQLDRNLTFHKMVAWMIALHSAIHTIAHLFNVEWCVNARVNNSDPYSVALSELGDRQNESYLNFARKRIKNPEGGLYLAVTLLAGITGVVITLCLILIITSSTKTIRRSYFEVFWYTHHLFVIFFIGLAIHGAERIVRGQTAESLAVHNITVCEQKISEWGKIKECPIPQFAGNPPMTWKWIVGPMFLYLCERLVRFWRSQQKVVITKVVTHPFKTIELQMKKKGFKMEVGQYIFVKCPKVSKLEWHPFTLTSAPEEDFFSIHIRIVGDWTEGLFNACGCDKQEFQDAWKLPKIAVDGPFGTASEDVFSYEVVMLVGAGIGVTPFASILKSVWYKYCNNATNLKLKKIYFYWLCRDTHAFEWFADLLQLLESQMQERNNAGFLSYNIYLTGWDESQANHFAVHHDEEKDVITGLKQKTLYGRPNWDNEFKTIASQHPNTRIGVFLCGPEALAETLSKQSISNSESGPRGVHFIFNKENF

On to `CCOC(=O)[C@H](CC(C)C)NC(=O)CCC1CC(OC(=O)NCCc2ccc(F)cc2)CC2(CCCC(COC(=O)NCCc3ccccc3OC)O2)O1` (stereo not given in full), for which the z-score in test [1] was -0.501 (inactive); in [3] it was -1.58 (inactive); in test [4], -0.344 (inactive); in [5], -0.17 (inactive); in test [6] it was -0.142 (inactive); in [7], -0.0491. Moreover, the z-score is 0.00967 (inactive) in test [8]; 0.15 (inactive) in [9]; -0.0222 in test [10]; 0.239 in test [11]; -0.227 in test [12]; -0.204 in test [13]. Also, the z-score in test [14] is -1.35; in [15] it was -1.41; in test [16], 0.481; in test [17] it was 0.293 (inactive); in [18] it was -0.106; in [19], -0.878. For the same molecule, the z-score in [20] is -0.311 (inactive). The composite z-score in test [2] was -0.0603.
Regarding `C#CCCCON=C1C[C@@H](O)[C@@H](O)[C@@H]2[C@@H]3C(=O)N(CC)C(=O)[C@@H]3CC[C@@H]12`, the z-score in test [1] was -0.229 (inactive); in test [3] it was 0.299 (inactive); in test [4] it was 0.363 (inactive); in test [5], -0.26 (inactive); in [6], -0.0637 (inactive); in test [7], -0.595. The z-score in test [8] is 0.275 (inactive); in test [9], 0.764 (inactive); in test [10] it was -0.64; in test [11] it was -0.36; in test [12], -0.843; in test [13], 0.075. The z-score in [14] is 0.0133; in test [15], 0.338; in test [16], -0.836; in test [17], -1.26 (inactive); in test [18] it was -0.0744; in [19], -0.312. In addition, the z-score in test [20] was -0.526 (inactive). Moreover, the composite z-score in [2] was -0.243.
Turning to `CO[C@H]1COC(=O)[C@H](C)NC(=O)[C@@H](C)COC(=O)[C@H]2CCCN2C(=O)CC=C[C@H]1C`, the z-score in [1] was -0.0911 (inactive); in test [3], 0.551 (inactive); in test [4], 0.453 (inactive); in test [5] it was 0.603 (inactive); in [6], 0.293 (inactive); in test [7], 0.203. Also, the z-score in [8] was -0.752 (inactive); in test [9] it was 0.0917 (inactive); in test [10], 0.363; in test [11] it was -0.622; in test [12] it was -0.321; in [13], -0.0694. Further, the z-score in test [14] was -0.151; in test [15], 0.353; in test [16], 0.132; in test [17] it was -0.658 (inactive); in test [18], -0.0639; in [19], -1.01. For the same molecule, in test [20], the z-score was -0.463 (inactive). The molecule further displayed a composite z-score in test [2] of -0.194.
Turning to `CC(C)=CCCC(C)=CCON=C1C[C@@H](O)[C@@H](O)[C@@H]2[C@@H]3C(=O)N(Cc4ccccc4)C(=O)[C@@H]3CC[C@H]12`, the z-score in test [1] is -0.169 (inactive); in test [3] it was 4.49 (inactive); in test [4] it was -0.206 (inactive); in test [5], 0.957 (inactive); in test [6] it was -0.748 (inactive); in test [7] it was -0.352. In addition, the z-score is 1.51 (inactive) in [8]; 0.913 (inactive) in [9]; -2.3 in [10]; -0.424 in test [11]; 0.753 in test [12]; -0.908 in test [13]. The z-score is -0.13 in test [14]; -1.41 in test [15]; 1.66 in test [16]; -0.468 (inactive) in test [17]; 0.394 in test [18]; -0.0142 in [19]. Moreover, the z-score in test [20] is 0.539 (inactive). In addition, in test [2], the composite z-score is -0.0197.
